MARV entry inh – blocks Marburg virus binding to or entry into cells; Marburg virus pseudotyped entry inhibition, cell reporter; Potency, µM (top dose mostly 37.8 µM), hits mostly inhibitors; actives 1.8% (n = 300,000); AID 540276; calls by dose curve; tested in HEK293 cells
HCV inhibitor – HCV inhibition; AID 651820; Huh7.5.1 HCVcc-Cre infection, luciferase reporter, 44 h; actives 3.4% (n = 340,000); Potency, µM (highest dose often 41.8 µM), usual class: inhibitors
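Seed cells (1,000/well) for 4 h; treat with compound and infect with HCVcc-Cre, moi about 0.5. Incubate 44 h, then detect luciferase activity.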
LASV entry inh – Lassa virus entry inhibition; Lassa virus pseudotype entry inhibition, cell reporter; Potency, µM (series often up to 37.9 µM), hits mostly inhibitors; actives 1.2% (n = 300,000); calls by dose curve; tested in HEK293 cells; note: nearly all actives have a fitted effect of over 50% in size
FMDV antiviral – antivirals against foot and mouth disease virus | FMDV antiviral cell-based qHTS | Potency, µM (top dose mostly 57.9 µM), most hits filed as inhibitors | actives 1.2% (n = 410,000); calls by dose curve; tested in HEK293T cells; note: read-out not given here; nearly all actives have a fitted effect of over 45% in size
HCMV antiviral – blocks human cytomegalovirus replication. HFF cells, HCMV-luciferase reporter, 72 h; stronger effect = lower value. activity change, negative = inhibition, % at 57.5 µM. actives 4.5% (n = 410,000); in the data active = activity change below about -60%; inconclusive = no clear call, values can overlap the other calls; inactive = above about -39%
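Two compound doses tested in HFFs infected with HCMV-luciferase, MOI 1 PFU/cell, 72 h at 37C. Lysate luminescence read with OneGlo; data normalized against buffer-only and 10uM Salinomycin inhibitor controls.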
FBPA Giardia inh – Giardia lamblia aldolase inhibition. A8B2U2. purified Giardia FBPA. Potency, µM (titrated, usually from 59.6 µM), most hits filed as inhibitors. actives 0.71% (n = 290,000); note: nearly all actives have a fitted effect of over 55% in size
Target sequence (A8B2U2 whole entry, looked up): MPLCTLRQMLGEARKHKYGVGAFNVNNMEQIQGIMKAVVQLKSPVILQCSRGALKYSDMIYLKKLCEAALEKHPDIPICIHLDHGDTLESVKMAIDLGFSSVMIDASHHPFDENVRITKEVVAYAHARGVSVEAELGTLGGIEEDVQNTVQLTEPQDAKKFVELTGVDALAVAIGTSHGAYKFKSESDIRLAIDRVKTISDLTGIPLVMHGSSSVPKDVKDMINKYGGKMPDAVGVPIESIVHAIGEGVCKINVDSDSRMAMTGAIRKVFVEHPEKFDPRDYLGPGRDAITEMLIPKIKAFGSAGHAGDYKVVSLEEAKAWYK
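Giardia FBPA (40 nM reagent) was preincubated 10 min at RT with compound (up to 57.5 uM final), then substrate plus GAPDH/TPI/NAD/arsenate coupling system with diaphorase/resazurin was added; resorufin fluorescence (525/598 nm) was read after 20 min.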
Numbers stand for hits. A selection: hits, their analogues and other compounds. The true share with any hit is near 8.3%. Unless noted, calls come from the whole dose curve; as a rule, active = well fitted curve in the direction sought with a large enough effect; inconclusive = small, poorly fitted or top-dose-only effect, or another doubt; inactive = no such curve, though single readings can be large; an effect the other way counts as inactive or inconclusive.

What do the screens show for `Cc1cc(C)nc(/N=C(\N)Nc2cccc(OCc3ccccc3)c2)n1`?
HCV inhibitor: inconclusive; FMDV antiviral: 32µM; HCMV antiviral: -73; FBPA Giardia inh: inactive

Results for C=CCn1c(O)c(N=Nc2ccccc2O)c2ccccc21 ?
HCV inhibitor: inactive; FMDV antiviral: inactive; HCMV antiviral: inactive

How did O=C1CCC[C@H]2[C@@H](Cc3ccccc3)[C@@H](NCc3ccccc3)CC[C@]23CCCN13 do in these assays?
HCMV antiviral: inactive

What do the screens show for `CCN(CC)CC(=O)Nc1ccc(Oc2ccc(NC(=O)CN(CC)CC)cc2)cc1`?
MARV entry inh: 4µM; HCV inhibitor: inconclusive; LASV entry inh: inactive; FMDV antiviral: inactive; HCMV antiviral: inactive; FBPA Giardia inh: inactive

Results for CN(Cc1ccc2c(c1)OCCO2)C(=O)CSc1ncnc2sccc12 ?
MARV entry inh: inactive; HCV inhibitor: inconclusive; LASV entry inh: inactive; FMDV antiviral: 40µM; HCMV antiviral: inactive

How did Cc1c(C(=O)N(C)c2cccc(C(F)(F)F)c2)sc2nc3n(c(=O)c12)CCCCC3 do in these assays?
LASV entry inh: inactive; FMDV antiviral: inactive; HCMV antiviral: -76

How did S=C(NCc1cccnc1)Nc1ccc(Oc2ccccc2)cc1 do in these assays?
HCV inhibitor: inconclusive; FMDV antiviral: inactive; HCMV antiviral: -71; FBPA Giardia inh: inactive

Results for CCOC(=O)N1CCN(C(=O)c2ccc(Cn3c(=S)[nH]c4ccc(Br)cc4c3=O)cc2)CC1 ?
MARV entry inh: inconclusive; HCV inhibitor: inconclusive; LASV entry inh: 4µM; FMDV antiviral: inconclusive; HCMV antiviral: -95

What do the screens show for `COc1cccc(C(=O)C[n+]2cccc3cc(OC)ccc32)c1`?
HCV inhibitor: inactive; FMDV antiviral: inactive; HCMV antiviral: inactive

Results for COc1c2ccccc2nc2occc12 ?
FMDV antiviral: inactive; FBPA Giardia inh: inactive

What do the screens show for `COc1ccc2c(c1)O[C@H](c1ccc3c(c1)OCO3)[C@@H](OC(=O)NS(=O)(=O)c1ccc(C)cc1)C2=O`?
FBPA Giardia inh: inactive

How did Cc1cnc(CNc2ncncc2-c2ccccc2C(F)(F)F)cn1 do in these assays?
FMDV antiviral: inactive; FBPA Giardia inh: inactive

What do the screens show for `c1ccc(Cc2cnc(N3CCN(Cc4ccc5c(c4)OCCO5)CC3)nc2)cc1`?
HCMV antiviral: inactive

What do the screens show for `COc1ccc(-c2oc3ccccc3c(=O)c2O)cc1OC`?
FMDV antiviral: inactive; FBPA Giardia inh: inactive

Results for Cc1ccc(Nc2cc(C)nc3ccc(C)cc23)cc1 ?
MARV entry inh: 11µM; HCV inhibitor: inconclusive; LASV entry inh: inconclusive; FMDV antiviral: inactive; HCMV antiviral: inactive; FBPA Giardia inh: inactive

What do the screens show for `Cc1cc(S(=O)(=O)N2CCC3(CC2)OCCO3)c(C)cc1Cl`?
MARV entry inh: inactive; HCV inhibitor: inactive; LASV entry inh: inactive; FMDV antiviral: inactive; HCMV antiviral: inactive

How did COc1ccc(-c2[nH]ncc2-c2ccc(Cl)cc2)c(O)c1 do in these assays?
MARV entry inh: inactive; HCV inhibitor: inactive; LASV entry inh: inactive; FMDV antiviral: inconclusive; HCMV antiviral: -65; FBPA Giardia inh: inactive

Results for Cc1ccc(C(=O)NC2CC(C)(C)NC(C)(C)C2)cc1 ?
MARV entry inh: inactive; HCV inhibitor: inactive; LASV entry inh: inactive; FMDV antiviral: inactive; HCMV antiviral: inactive; FBPA Giardia inh: inactive

Results for NS(=O)(=O)c1ccc(N/N=C/c2cn(-c3ccccc3)nc2-c2ccccc2)c([N+](=O)[O-])c1 ?
HCV inhibitor: 10µM; FMDV antiviral: inactive; HCMV antiviral: -81; FBPA Giardia inh: inactive

What do the screens show for `Cc1[nH]c2ccccc2c1SCC(=O)NC1CCCCC1`?
HCV inhibitor: inconclusive; FMDV antiviral: inactive; HCMV antiviral: -64; FBPA Giardia inh: inactive
